High-throughput results (PubChem BioAssay)
MITF primary – MITF inhibitors, primary screen, biochemical, AlphaScreen, human. 650,000 tested, 0.91% active. AlphaScreen MITF homodimerization, bead proximity signal. Microphthalmia-associated transcription factor (Homo sapiens), O75030. inhibition, % at 2.6 µM; in the data active = inhibition above about 50%
Target sequence (O75030 whole entry, looked up): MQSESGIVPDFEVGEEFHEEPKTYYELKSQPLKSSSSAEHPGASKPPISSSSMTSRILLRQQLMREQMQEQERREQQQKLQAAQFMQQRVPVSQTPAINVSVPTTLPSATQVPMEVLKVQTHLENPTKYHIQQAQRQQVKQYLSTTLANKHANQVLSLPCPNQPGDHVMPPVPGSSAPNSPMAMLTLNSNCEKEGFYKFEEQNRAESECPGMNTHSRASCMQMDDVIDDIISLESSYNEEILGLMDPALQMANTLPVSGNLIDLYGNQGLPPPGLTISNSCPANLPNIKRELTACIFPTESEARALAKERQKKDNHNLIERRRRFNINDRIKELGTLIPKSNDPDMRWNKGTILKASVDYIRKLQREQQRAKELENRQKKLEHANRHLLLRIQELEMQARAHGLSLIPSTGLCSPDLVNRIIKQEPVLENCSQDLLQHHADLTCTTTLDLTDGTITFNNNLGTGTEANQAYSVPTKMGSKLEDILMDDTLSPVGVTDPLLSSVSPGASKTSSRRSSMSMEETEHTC
GPR151 activ – activators of human GPR151, primary screen, cell-based, PathHunter beta-arrestin, luminescence | G-protein coupled receptor 151 (Homo sapiens), Q8TDV0 | 650,000 tested, 1% active | activation, % at 11.2 µM | PathHunter beta-arrestin GPR151 cells | AID 1508602, 2020; in the data active = activation above about 4.9%
FBW7 act – FBW7 E3 ligase activators, primary screen, biochemical, AlphaScreen, human; F-box/WD repeat-containing protein 7 (Homo sapiens), Q969H0; AlphaScreen FBW7–phospho-cyclin E peptide binding, activator screen; normalized activity (activation), % at 26.1 µM; 650,000 tested, 0.13% active; in the data active = normalized activity above about 1.9%;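 note: purified mutant Fbw7 with reduced substrate affinity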
TEAD-YAP inh – TEAD-YAP interaction inhibition, primary screen, TEAD-YAP interaction inhibitor project, luminescence, HEK-TIYL cells. inhibition, % at 9.12 µM. 640,000 tested, 1.4% active. TEAD-Gal4/YAP UAS-luciferase luminescence; in the data active = inhibition above about 32%
MITF confirm – MITF inhibitors, retest of hits, confirmation, biochemical, AlphaScreen, triplicate. shares compounds with MITF primary. AlphaScreen MITF homodimerization, biotin/His-MITF beads. inhibition, % at 2.6 µM. 4,700 tested, 16% active;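 active = inhibition above a cutoff derived from the DMSO control wells, cut at about 28% in these data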;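 note: inhibitors lower the bead chemiluminescence by keeping MITF from dimerizing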
AlphaScreen intf2 – AlphaScreen optical interference compounds, counter-screen for MITF inhibitor project, biochemical, triplicate; LysRS AlphaScreen counterscreen, signal interference; inhibition, % at 2.6 µM; shares compounds with MITF primary; 4,700 tested, 7.6% active;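 active = inhibition above a cutoff derived from the DMSO control wells, cut at about 30% in these data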
Of the large screens only hits and unclear results are named; the others gave an inactive call (follow-up assays come after a bar, where shown). Compounds with a hit are over-represented: about 3.5% of the library has one in this group of screens.

CSc1ccccc1NC(=O)CC1Sc2ccc(C(F)(F)F)cc2NC1=O (stereo unspecified)	MITF primary 56 | MITF confirm inactive | AlphaScreen intf2 inactive
CCn1c2ccccc2c2cc(CN3CCN(C(=O)c4cccc(OC)c4OC)CC3)ccc21	none
COc1cccc(CN2CCN(C(=O)Nc3cccc(Cl)c3)CC2)c1	MITF primary 51 | MITF confirm inactive | AlphaScreen intf2 inactive
CCc1cccc2c(C(=O)COC(=O)C3COc4ccccc4O3)c[nH]c12 (stereo unspecified)	none
CC1CCN(CC(=O)Nc2ccc(C(=O)N3CCCCC3)cc2)CC1	MITF primary 59 | MITF confirm inactive | AlphaScreen intf2 inactive
COc1ccc(C(=O)N/N=C/c2cc(OC)ccc2O)cc1	none
Cn1c(COc2ccccc2Cl)nnc1SCC(=O)Nc1cccc(C(=O)O)c1	none
CCN(C(=O)c1cn(CC(C)C)c(=O)c2cc(OC)c(OC)cc12)c1ccccc1F	none
Fc1ccc(OCCCn2cncn2)cc1	MITF primary 71 | MITF confirm inactive | AlphaScreen intf2 inactive
C=CCc1ccccc1OCCOCCNCCCOC	MITF primary 58.0 | MITF confirm inactive | AlphaScreen intf2 inactive
O=[N+]([O-])c1ccc(S(=O)(=O)N2CCN(Cc3ccccc3Br)CC2)cc1	MITF primary 80 | MITF confirm inactive | AlphaScreen intf2 inactive
COC(=O)c1ccccc1NC(=O)C(C)N1C(=O)c2ccccc2C1=O (stereo unspecified)	none
O=C(Cn1c(=O)oc2ccccc21)N1CCC(Cn2cnc3ccccc32)CC1	MITF primary 53.3 | MITF confirm inactive | AlphaScreen intf2 inactive
COc1ccc(NC(=O)CCNS(=O)(=O)c2cccc3nonc23)cc1Cl	MITF primary 55.0 | MITF confirm inactive | AlphaScreen intf2 inactive
COc1ccc(-c2nc(C(=O)NCCN3CCOCC3)cs2)cc1	none
O=C(CCN1C(=O)c2ccccc2C1=O)CN1CCC(Cn2cnc3ccccc32)CC1	MITF primary 59 | MITF confirm inactive | AlphaScreen intf2 inactive
Cc1cc(C)c(C(N)=O)c(SCC(=O)Nc2nccs2)n1	none
CCOC(=O)N1CCN(C(=O)CN2CCN(CC)CC2)CC1	MITF primary 71 | MITF confirm inactive | AlphaScreen intf2 inactive
Cc1cccc(CN(C)CCc2ccccn2)c1	MITF primary 69 | MITF confirm inactive | AlphaScreen intf2 inactive
Cc1cc(C)c(NC(=O)CSc2n[nH]c(N)n2)c(C)c1	none
COc1ccc(OCC(O)CN2CCCC2)cc1 (stereo unspecified)	MITF primary 55 | MITF confirm inactive | AlphaScreen intf2 inactive
CCOC(=O)C1=C(c2ccccc2)N=c2s/c(=C\c3cccs3)c(=O)n2C1c1c(OC)ccc2ccccc12 (stereo unspecified)	MITF primary 55 | MITF confirm inactive | AlphaScreen intf2 inactive
CSc1nnc(NC(=O)c2ccc(F)cc2)s1	none
COc1ccc(CCNc2nc(Nc3ccccc3)nc3nc[nH]c23)cc1	none
COc1cccc(CN2CCN(Cc3cccc(OC)c3OC)CC2)c1	MITF primary 73.6 | MITF confirm inactive | AlphaScreen intf2 inactive
Nc1c(S(=O)(=O)O)cc(Nc2ccc(Nc3nc(Cl)nc(Nc4ccc(S(=O)(=O)O)cc4)n3)c(S(=O)(=O)O)c2)c2c1C(=O)c1ccccc1C2=O	MITF primary 61
CCN1CCN(CC(=O)NCc2ccccc2OC)CC1	MITF primary 99 | MITF confirm inactive | AlphaScreen intf2 inactive
C=CCOC(=O)N1CCC(C(=O)NC(c2ccccc2)c2ccsc2)CC1 (stereo unspecified)	none
O=C(CSc1nc2[nH]ncc2c(=O)n1-c1ccc(Br)cc1)NCc1cccs1	MITF primary 54.3 | MITF confirm inactive | AlphaScreen intf2 inactive
COc1cc(OC)c(OC)cc1CN1CCN(Cc2cccnc2)CC1	MITF primary 82 | MITF confirm inactive | AlphaScreen intf2 inactive
Cc1cc(C)n2c(Br)c(CSc3nnnn3-c3ccccc3)nc2n1	none
COc1cccc(CN2CCN(C(=O)c3ccncc3)CC2)c1	MITF primary 81 | MITF confirm inactive | AlphaScreen intf2 inactive
CCOC(=O)CC(=O)Nc1ccccc1Cl	none
COc1cccc(/C=C2\NC(=O)N(Cc3ccc(Cl)cc3)C2=O)c1OC(C)C	none
CCc1ccc(C(=O)COC(=O)c2[nH]c(C)c(C(C)=O)c2C)cc1	none
CCOC(=O)C1CCCN(Cc2ccccc2)C1 (stereo unspecified)	none
COc1ccccc1CNC(=O)CCc1c(C)nc2c(c(C)nn2C(C)(C)C)c1C	none
COC(=O)CSC1=C(C#N)C(c2cccc(Cl)c2Cl)CC(=O)N1 (stereo unspecified)	none
COc1ccc(C[C@@H]2NC(=O)[C@H]3CN(C(=O)Oc4ccc(F)cc4)CCN3C2=O)cc1	none
COCCn1c(=S)[nH]c2cc(C(=O)Nc3ccccn3)ccc2c1=O	MITF primary 77 | MITF confirm inactive | AlphaScreen intf2 inactive
Nc1nc(-c2cccnc2)nn1C(=O)c1ccc([N+](=O)[O-])cc1	MITF primary 55 | MITF confirm inactive | AlphaScreen intf2 inactive
O=C(COc1ccccc1)N1CCC(Cn2cnc3ccccc32)CC1	MITF primary 56 | MITF confirm inactive | AlphaScreen intf2 inactive
Cc1ccc(NC(=O)CN2CCC(C(=O)NCc3cccs3)CC2)cc1	MITF primary 114 | MITF confirm inactive | AlphaScreen intf2 inactive
C/C=C/c1ccc(OCCNC)c(OC)c1	none
N#Cc1sc(NC(=O)c2ccc(F)c(F)c2)nc1Cl	none
COc1cc(OC)cc(C(=O)N2CCN(Cc3ccccc3OC)CC2)c1	MITF primary 61 | MITF confirm inactive | AlphaScreen intf2 inactive
Cn1nc(-c2ccc(F)cc2)cc1C(=O)N1CCN(S(=O)(=O)C2CC2)CC1	none
O=C(CNCc1ccccn1)NCc1ccc(Cl)cc1	MITF primary 74 | MITF confirm 31 | AlphaScreen intf2 100
CCN1CCN(CCCNC(=O)c2sc3ncn(CC(=O)N4CCCCC4C)c(=O)c3c2C)CC1 (stereo unspecified)	none
O=C1NN(c2ccccc2)C(=O)/C1=C/c1ccc([N+](=O)[O-])o1	MITF primary 79
CCC1CCCCN1CCN1C(=O)C2C(C(=O)Nc3ccc(Cl)cc3)C3C=CC2(O3)C1C(=O)NC1CCCCC1 (stereo unspecified)	none
CNCCCOc1ccc(C)cc1OC	MITF primary 51.8 | MITF confirm inactive | AlphaScreen intf2 inactive
Cc1ccc(OCCCN2CCN(C)CC2)c(C(C)(C)C)c1	none
CC(=O)N1CCOc2cc(S(=O)(=O)N3C(C)CCCC3C)ccc21 (stereo unspecified)	none
COc1cccc(CN2CCC(=O)N(Cc3ccccn3)CC2)c1	none
COc1cccc(-c2csc(N3CCN(CC(=O)Nc4ccc(F)cc4)CC3)n2)c1	none
O=C(c1cnn(-c2ccccc2)c1-n1cccc1)N1CCCC(C(=O)N2CCCC2)C1 (stereo unspecified)	none
O=C(c1ccccc1[N+](=O)[O-])N1CC2C3C=CC(C3)C2C1 (stereo unspecified)	none
